The panel holds about 83,000 compounds, 20% with a hit somewhere; the sample as a whole holds those more often.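 96-well plates, one dose, 48 hours. Percent growth reported; active if below 10.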 Unmarked numbers belong to inactive results. The source made the active and inactive calls.

Some test systems named below: RPMI-8226 leukemia; OVCAR-8 ovarian; OVCAR-5 ovarian; OVCAR-4 ovarian; SK-OV-3 ovarian; IGROV1 ovarian; OVCAR-3 ovarian; HS 578T breast; NCI/ADR-RES ovarian; T-47D breast.
What all share (test): NCI-60 one-dose screen, 48 h (100 = growth as untreated, 0 = no growth, -100 = all killed)
Conditions in all cases: 10 µM

In the case of `Cc1ccc2oc3nc(C)c(C(=O)NCc4ccccc4)cc3c(=O)c2c1`, the growth with RPMI-8226 leukemia is 86.1%; in the experiment on OVCAR-8 ovarian, 92.5%; in the experiment with OVCAR-5 ovarian, 86.8%; with OVCAR-4 ovarian, 85.3%; in the experiment with SK-OV-3 ovarian, 116%; with IGROV1 ovarian, 103%. Moreover, the growth with OVCAR-3 ovarian was 99.7%; in the experiment with HS 578T breast, 106%; in the experiment with NCI/ADR-RES ovarian it was 63.4%; in the experiment with T-47D breast, 63.5%.
For `Cc1ccc(C(=O)N2C/C(=C/c3ccccc3)C(=O)/C(=C/c3ccccc3)C2)cc1`, the growth in the experiment on RPMI-8226 leukemia is -23.1% (active); in the experiment on OVCAR-8 ovarian it was 48.7%; in the experiment on OVCAR-5 ovarian, 105%; in the experiment on OVCAR-4 ovarian, 75.3%; in the experiment on SK-OV-3 ovarian it was 78.9%; in the experiment with IGROV1 ovarian, 69.1%. In addition, the growth in the experiment with OVCAR-3 ovarian was 57.9%; in the experiment with HS 578T breast it was 9.99% (active); in the experiment with NCI/ADR-RES ovarian, 66.1%; in the experiment with T-47D breast it was 61.8%.
For the compound `O=S(=O)(NCCCNc1nccc(-c2c(-c3ccc(F)cc3)nc3sccn23)n1)c1ccc(F)cc1`, the growth in the experiment with RPMI-8226 leukemia was 32.1%; with OVCAR-8 ovarian it was 17.7%; in the experiment with OVCAR-5 ovarian, 62.7%; in the experiment with OVCAR-4 ovarian, 57.5%; in the experiment on SK-OV-3 ovarian, 59.7%; with IGROV1 ovarian it was 18.6%. Besides, the growth in the experiment on OVCAR-3 ovarian was 55.4%; in the experiment with HS 578T breast, 66.8%; in the experiment on NCI/ADR-RES ovarian, 31.3%; with T-47D breast, -2.52% (active).
With `Fc1ccc(-c2nnc(-c3c(-c4ccc(F)cc4)nc4ccccn34)o2)cc1`, the growth in the experiment on RPMI-8226 leukemia is 85.1%; in the experiment on OVCAR-8 ovarian, 36.7%; with OVCAR-5 ovarian it was 99.9%; in the experiment on OVCAR-4 ovarian it was 88.8%; with SK-OV-3 ovarian, 85.3%; in the experiment on IGROV1 ovarian, 114%. The growth was 90.3% in the experiment on OVCAR-3 ovarian, 92.4% in the experiment with HS 578T breast, 67.7% with NCI/ADR-RES ovarian and 62.3% with T-47D breast.
Regarding `ClC(Cl)(Cl)c1nc2nccnc2[nH]1`, the growth in the experiment with RPMI-8226 leukemia was 98.8%; in the experiment on OVCAR-8 ovarian, 107%; with OVCAR-5 ovarian, 104%; in the experiment with OVCAR-4 ovarian, 97.3%; in the experiment on SK-OV-3 ovarian, 102%; with IGROV1 ovarian it was 103%. In addition, the growth in the experiment on OVCAR-3 ovarian was 118%; in the experiment on HS 578T breast it was 99.2%; with NCI/ADR-RES ovarian, 109%; in the experiment on T-47D breast, 101%.
`CN(C)Cc1cn(-c2ncc(-c3ccc(C(F)(F)F)cc3)c(NC3CCCCCC3)n2)nn1`: the growth in the experiment with RPMI-8226 leukemia is 60.4%; in the experiment on OVCAR-8 ovarian it was 83.1%; in the experiment with OVCAR-5 ovarian it was 110%; with OVCAR-4 ovarian it was 79.9%; in the experiment with SK-OV-3 ovarian, 86.5%; in the experiment with IGROV1 ovarian, 71.3%. The growth in the experiment on OVCAR-3 ovarian is 86%; in the experiment on HS 578T breast, 93.6%; in the experiment with NCI/ADR-RES ovarian, 91.9%; in the experiment on T-47D breast, 81.7%.
Consider `N#Cc1ncc(Br)c(NC2CCCCCC2)n1`, for which the growth with RPMI-8226 leukemia was 93.4%; in the experiment on OVCAR-8 ovarian it was 89.8%; in the experiment with OVCAR-5 ovarian, 99.9%; with OVCAR-4 ovarian, 91.3%; in the experiment with SK-OV-3 ovarian it was 99.1%; in the experiment with IGROV1 ovarian, 104%. Besides, the growth with OVCAR-3 ovarian was 119%; in the experiment on HS 578T breast, 107%; in the experiment on NCI/ADR-RES ovarian, 106%; in the experiment with T-47D breast, 90.8%.
For the compound `CC(=O)/C(=C/c1ccccc1)C(=O)CC(C)C`, the growth was 18.4% in the experiment with RPMI-8226 leukemia; 75.2% with OVCAR-8 ovarian; 93.9% with OVCAR-5 ovarian; 103% in the experiment on OVCAR-4 ovarian; 106% in the experiment on SK-OV-3 ovarian; 98.8% in the experiment with IGROV1 ovarian. In addition, the growth in the experiment with OVCAR-3 ovarian was 75.1%; in the experiment on HS 578T breast, 89.6%; with NCI/ADR-RES ovarian, 93.5%; with T-47D breast, 107%.
For the compound `O=C(Nc1ccc(OS(=O)(=O)c2ccccc2)cc1)C12CC3CC(CC(C3)C1)C2`, the growth in the experiment with RPMI-8226 leukemia was 18.8%; in the experiment with OVCAR-8 ovarian, 63%; in the experiment on OVCAR-5 ovarian, 68%; in the experiment with OVCAR-4 ovarian, 58.9%; in the experiment on SK-OV-3 ovarian, 74%; in the experiment on IGROV1 ovarian, 75.1%. Further, the growth with OVCAR-3 ovarian is 63.9%; in the experiment on HS 578T breast, 63.1%; with NCI/ADR-RES ovarian, 52.5%; with T-47D breast, 27%.
For `O=C(CC(NC(=O)OCc1ccccc1)C(=O)OCc1ccccc1)OCc1ccccc1` (stereo not given), the growth with RPMI-8226 leukemia was 99.2%; in the experiment with OVCAR-8 ovarian, 99%; in the experiment on OVCAR-5 ovarian, 103%; in the experiment with OVCAR-4 ovarian it was 109%; in the experiment with SK-OV-3 ovarian it was 95.1%; in the experiment with IGROV1 ovarian, 108%. Moreover, the growth is 110% with OVCAR-3 ovarian, 97.9% in the experiment on HS 578T breast, 98% in the experiment on NCI/ADR-RES ovarian and 100% with T-47D breast.
Regarding `N#CCCN1C/C(=C/c2ccc(Cl)cc2)C(=O)/C(=C/c2ccc(Cl)cc2)C1`, the growth with RPMI-8226 leukemia is -15.5% (active); in the experiment on OVCAR-8 ovarian, -22% (active); with OVCAR-5 ovarian, 4.05% (active); in the experiment on OVCAR-4 ovarian it was 8.18% (active); in the experiment on SK-OV-3 ovarian it was -10.2% (active); in the experiment on IGROV1 ovarian it was -66.7% (active). Moreover, the growth is -48.6% (active) with OVCAR-3 ovarian, -9.16% (active) in the experiment on HS 578T breast, 11.1% in the experiment with NCI/ADR-RES ovarian and 8.7% (active) in the experiment with T-47D breast.
With `COc1cc(Nc2ccnc(NCCNc3ccnc4cc(Cl)ccc34)n2)cc(OC)c1`, the growth in the experiment on RPMI-8226 leukemia is -42.7% (active); with OVCAR-8 ovarian, 45.4%; with OVCAR-5 ovarian it was 43.9%; in the experiment on OVCAR-4 ovarian, 42.4%; in the experiment on SK-OV-3 ovarian it was 75.1%; with IGROV1 ovarian it was 23.6%. In addition, the growth in the experiment with OVCAR-3 ovarian was 56.8%; with HS 578T breast it was 63.7%; in the experiment on NCI/ADR-RES ovarian, 67.9%; in the experiment with T-47D breast, 15.5%.
With `O=C(N/N=C\c1cc(Cl)ccc1[N+](=O)[O-])c1ccco1`, the growth was 109% in the experiment with RPMI-8226 leukemia; 101% in the experiment with OVCAR-8 ovarian; 118% with OVCAR-5 ovarian; 105% in the experiment on OVCAR-4 ovarian; 130% in the experiment on SK-OV-3 ovarian; 127% in the experiment on IGROV1 ovarian. For the same compound, the growth in the experiment with OVCAR-3 ovarian was 107%; in the experiment with HS 578T breast, 100%; in the experiment with NCI/ADR-RES ovarian, 100%; in the experiment on T-47D breast it was 83.7%.

The values above are taken from PubChem BioAssay (NCI).
